Data taken from PubChem BioAssay (Tox21).
Results filed as inconclusive are left out. Unmarked numbers belong to inactive results. Calls of active or inactive are those of the source. Calls follow the shape of the full dose curve.

What follows are molecules tested against Acetylcholinesterase (Homo sapiens) (UniProt P22303) (assay: Acetylcholinesterase (AChE) small molecule antagonists: colormetric cell-based qHTS assay (AID 1347395; also: nearly all actives have a fitted effect of over 30% in size)). Details: SH-SY5Y cells AChE activity, colorimetric (Ellman); series mostly up to 115 µM; activity, negative = inhibition: at the top concentration.
Chain of Acetylcholinesterase (Homo sapiens) (P22303 whole entry, looked up): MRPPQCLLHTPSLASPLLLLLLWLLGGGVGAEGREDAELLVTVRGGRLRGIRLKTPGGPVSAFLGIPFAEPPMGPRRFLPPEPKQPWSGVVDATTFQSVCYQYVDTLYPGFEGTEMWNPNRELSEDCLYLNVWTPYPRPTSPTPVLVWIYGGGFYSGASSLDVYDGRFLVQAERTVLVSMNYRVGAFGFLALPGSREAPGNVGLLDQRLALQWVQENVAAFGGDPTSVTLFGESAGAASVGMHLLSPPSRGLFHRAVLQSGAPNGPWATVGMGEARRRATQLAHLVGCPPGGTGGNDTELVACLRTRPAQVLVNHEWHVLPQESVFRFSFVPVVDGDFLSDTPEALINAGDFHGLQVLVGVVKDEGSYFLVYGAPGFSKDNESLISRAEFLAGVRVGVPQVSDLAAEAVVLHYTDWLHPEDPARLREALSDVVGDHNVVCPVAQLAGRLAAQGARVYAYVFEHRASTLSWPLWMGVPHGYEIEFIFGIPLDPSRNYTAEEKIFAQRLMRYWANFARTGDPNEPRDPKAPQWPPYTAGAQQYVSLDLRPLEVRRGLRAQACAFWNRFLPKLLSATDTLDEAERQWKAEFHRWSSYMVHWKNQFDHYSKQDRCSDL
From the text: National Center for Advancing Translational Sciences [NCATS]
Division of Preclinical Innovation [DPI]
U.S. Environmental Protection Agency [EPA]
National Institutes of Environmental Health Sciences [NIEHS]
National Toxicology Program [NTP]
U.S. Food and Drug Administration [FDA]
Acetylcholinesterase (AChE) is the primary cholinesterase in the body that hydrolyzes a key neurotransmitter, acetylcholine. Inhibition of AChE activity can lead to neurotoxicity. The known inhibitors include organophosphorous pesticides (OP), chemical warfare agents, drugs, and various phytochemicals.
A homogenous cell-based assay using the Amplite Colormetric acetylcholinesterase assay kit (AAT Bioquest, Sunnyvale, CA) was used to evaluate the chemicals in the Tox21 10K library that inhibit AChE activity. The assay uses 5, 5-dithiobis-(2-nitrobenzoic acid) (DTNB) to quantify the thiocholine produced from the hydrolysis of acetylthiocholine by AChE from the SH-SY5Y cells.
Tox21 Assay Protocol Summary:
For the cell-based AChE assay, 2,000 SH-SY5Y cells in 4 uL/well were dispensed into black, clear-bottom 1536-well plates using a Multidrop Combi dispenser (Thermo Scientific, MA). The assay plates were incubated overnight at 37 C to allow cells to attach to the wells, followed by the transfer of 23 nL of compound or DMSO (vehicle control) by a Pintool Station (Wako Automation, CA). The plates were incubated for 30 min at 37 C and 5% CO2, followed by the addition of 4 uL of detection cocktail solution (DTNB, acetylthiocholine) into each well using a Flying Reagent Dispenser (Beckman Coulter, CA) and then 90 min incubation at 37 C.
% is scaled to controls: 0 for no effect and ±100 for the full control effect.

| Compound | activity, negative = inhibition | outcome |
| --- | --- | --- |
| Clc1cc(Cl)c(Cl)nc1Cl | 1.43% | – |
| CCOC(=O)c1ccccc1O | 0.264% [at 52.9 µM] | – |
| O=C(O)c1cc(O)c2ccccc2c1O | -9.82% | – |
| CCCCCCCCCCCCCCN(CCO)CCO | -11.6% | – |
| CC(=O)OCC(C)OC(C)=O (stereo not given) | 0% | – |
| O=C(CN1CCN(Cc2ccc3c(c2)OCO3)CC1)N1c2ccccc2Sc2ccccc21 | -4.27% [at 52.9 µM] | – |
| O=C1CC2(CCCC2)CC(=O)N1 | 0.159% [at 52.9 µM] | – |
| COc1cc(NC(C)CCCN)c2ncccc2c1 (stereo not given) | -2.3% [at 52.9 µM] | – |
| CCOc1ncc(F)c(=O)[nH]1 | -1.26% [at 52.9 µM] | – |
| Cc1ccc2c(c1)CCCN2 | -0.91% | – |
| CC(C)(C)c1nnc(NS(=O)(=O)c2ccc(N)cc2)s1 | 2.82% [at 52.9 µM] | – |
| O=C1OC[C@H](Cc2cccc(O)c2)[C@H]1Cc1cccc(O)c1 | 0.969% [at 52.9 µM] | – |
| BrCCCCCBr | 0.0969% | – |
| O=c1[nH]c(=O)n([C@H]2O[C@H](CO)[C@@H](O)[C@@H]2O)cc1/C=C\Br | 0.617% [at 52.9 µM] | – |
| O=C1C=CC(=O)N1c1ccc(Cc2ccc(N3C(=O)C=CC3=O)cc2)cc1 | 1.58% | – |
| CN1C(=O)c2ccc([N+](=O)[O-])cc2C1=O | -5.82% | – |
| COCCc1ccccn1 | -0.63% [at 52.9 µM] | – |
| C[C@H](CN1CCCC1)C(=O)c1ccc(C(F)(F)F)cc1 | -0.487% [at 52.9 µM] | – |
| Nc1cnn([C@@H]2O[C@H](CO)[C@@H](O)[C@H]2O)c(=O)n1 | 0.504% | – |
| COc1cc(C(=O)NC2CCCNC2)cc(OC)c1OC (stereo not given) | 0.776% [at 52.9 µM] | – |

| Compound | activity, negative = inhibition | outcome |
| --- | --- | --- |
| CC(=O)S[C@@H]1CC2=CC(=O)CC[C@]2(C)[C@H]2CC[C@@]3(C)[C@@H](CC[C@@]34CCC(=O)O4)[C@H]12 | 5.21% | – |
| COc1cc2c(Nc3ccc(Br)cc3F)ncnc2cc1OCC1CCN(C)CC1 | 1.65% [at 52.9 µM] | – |
| CCCOC(=O)c1ccc(N)cc1 | -2.29% [at 52.9 µM] | – |
| O=C(OCc1ccccc1)C(=O)OCc1ccccc1 | 0.21% | – |
| Cc1nccn1-c1ccc(Sc2cccc(C3(C(N)=O)CCOCC3)c2)cc1 | – | inactive |
| CCNc1nc(NC(C)CC)nc(OC)n1 (stereo not given) | 0.81% | – |
| COc1ccc2c(c1)C(=O)N(CCc1ccc(S(=O)(=O)NC(=O)NC3CCCCC3)cc1)C(=O)C2(C)C | -1.41% [at 52.9 µM] | – |
| C[C@H]1NCc2cc(-c3ccc4c(=O)c(C(=O)O)cn(C5CC5)c4c3OC(F)F)ccc21 | – | inactive |
| CSSc1ccoc1C | 0.737% | – |
| CN(C)CC[C@@H](c1ccc(Br)cc1)c1ccccn1 | -4.35% [at 52.9 µM] | – |
| O=C(Nc1ccc(Cl)c(Cl)c1)c1cc(Cl)cc(Cl)c1O | 8.83% | – |
| C=C1CC[C@H]2C[C@@H]1C2(C)C | 0.465% | – |
| COc1ccccc1N=Nc1c(S(=O)(=O)O)cc2cc(S(=O)(=O)O)cc(NC(C)=O)c2c1O | 0.526% | – |
| ON(Cc1ccccc1)Cc1ccccc1 | -0.316% | – |
| CN1[C@@H]2CC[C@H]1CC(OC(=O)C(O)c1ccccc1)C2 (stereo not given in full) | 0.579% [at 52.9 µM] | – |
| CCCCCCCCCC#N | 0.409% | – |
| NC(=O)NS(=O)(=O)c1ccc(Cl)cc1 | -1.35% [at 52.9 µM] | – |
| Clc1cccnc1 | 0.564% | – |
| CC(=O)OCC(=O)Nc1cc(C#N)cc(NC(=O)COC(C)=O)c1Cl | -3.11% [at 52.9 µM] | – |
| C=CCON/C(CCC)=C1\C(=O)CC(C)(C)C(C(=O)OC)=C1O | 0.754% | – |
